A number with no mark means an inactive call.
Test system: Vero E6 infected with SARS-CoV-2
Assay: inhibition of SARS-CoV-2 cytopathic effect; higher = more antiviral protection, active = above 15
Settings: 48 h

Compound | inhibition of SARS-CoV-2 cytopathic effect (1 nM) [%] | inhibition of SARS-CoV-2 cytopathic effect (8.33 nM) [%] | inhibition of SARS-CoV-2 cytopathic effect (100 nM) [%] | inhibition of SARS-CoV-2 cytopathic effect (833.33 nM) [%] | inhibition of SARS-CoV-2 cytopathic effect (10000 nM)
COC(=O)C1=C(C)NC(C)=C(C(=O)OC)C1c1ccccc1[N+](=O)[O-] [nifedipine] | -0.99 | 0.14 | -0.27 | 3.23 | 4.43%
CC(C)(C)Nc1nc(Nc2ccc(C(N)=O)cc2)cc(N)c1C#N | -1.51 | -2.29 | -0.39 | -2.89 | -1.36%
COCCNC(=O)COc1ccc(OCCNC[C@H](O)COc2ccccc2)cc1 | 0.49 | 1.84 | -1.53 | -1.02 | -6.62%
CCCN(CCC)S(=O)(=O)c1ccc(C(=O)O)cc1 [probenecid] | -0.75 | -2.02 | -2.27 | -2.63 | -2.19%
C[C@H](NC(=O)C(C)(C)Oc1ccc(C(F)(F)F)cn1)[C@@H](Cc1ccc(Cl)cc1)c1cccc(C#N)c1 [taranabant] | -0.8 | 0.33 | -2.11 | 1.39 | -5.97%
CN(C(=O)Cc1ccc(Cl)c(Cl)c1)[C@H](CN1CCCC1)c1ccccc1 | 4.62 | 6.47 | 6.09 | -0.24 | 34.8% (active)
O=C(O)c1ccccc1Nc1cccc(C(F)(F)F)c1 [flufenamic-acid] | -1.93 | 0.57 | -0.92 | 0.82 | 0.1%
Cn1ccnc1S [methimazole] | 0.07 | 2.09 | 0.26 | 0.56 | 0.22%
COc1cc2c(cc1Cc1cccc(Cl)c1F)c(=O)c(C(=O)O)cn2[C@H](CO)C(C)C [elvitegravir] | 2.45 | 1.56 | 1.54 | 1.67 | -6.71%
C[C@@H](NC(=O)[C@@H](N)Cc1ccc(O)cc1)C(=O)NCC(=O)N(C)[C@@H](Cc1ccccc1)C(=O)N[C@H](CO)CC[S+](C)[O-] (stereo not given in full) | -0.57 | -1.1 | -1.84 | -0.24 | 0.65%
C[C@@H](Oc1ccc2[nH]nc(/C=C/c3cnn(CCO)c3)c2c1)c1c(Cl)cncc1Cl | -0.14 | -0.97 | -1.04 | -13.8 | -14.7%
CNC(=O)c1ccccc1Nc1cc(Nc2ccc(N3CCOCC3)cc2OC)ncc1C(F)(F)F | 0.1 | -1.1 | -2.99 | -4.38 | -3.64%
O=C(NCc1ccccc1)c1csc(Nc2ccncn2)n1 [thiazovivin] | -2.48 | 1.22 | -1.94 | -2 | -11.5%
Cc1cc(-c2nncc3c(C(C)(C)C)c(OCc4ncnn4C)nn23)no1 | 1.59 | -1.07 | 0.62 | -3.08 | -1.02%
COc1cc(-c2cc(-c3cccc(O)c3)cnc2N)cc(OC)c1OC | -0.86 | -1.83 | -1.83 | 1.55 | 2.09%
CCCCCCNC(=O)n1cc(F)c(=O)[nH]c1=O [carmofur] | 2.01 | 4.18 | 2.63 | 2.67 | 4.01%
Cc1nnc(C(C)C)n1C1C[C@H]2CC[C@@H](C1)N2CC[C@H](NC(=O)C1CCC(F)(F)CC1)c1ccccc1 (stereo in doubt) [maraviroc] | -2.38 | -1.45 | 1.77 | -0.21 | 2.92%
CNC[C@H](O)[C@@H](O)[C@H](O)[C@H](O)CO [meglumine] | -10 | -10.3 | -6.44 | -11.4 | -10.1%
